# Assay outcomes as filed in PubChem.
# An excerpt weighted towards active compounds, which were near 21% of everything screened.
# Shiga toxin inh = inhibitors of Shiga toxin in Vero cells | AID 2315 | inhibition, % at 38.7 µM | Vero cells, Shiga toxin protein synthesis inhibition reporter | 9.2% of 290,000 active; in the data active = inhibition mostly above about 28%, no sharp cut-off; inactive = mostly below about 43%; note: 0% is about no effect
# Pf growth 48h = P. falciparum growth inhibition at 48 hours (one generation). P. falciparum luciferase growth in erythrocytes, 48 h. Potency, µM (highest dose often 28.7 µM), inactives show at the highest dose activity change, negative = inhibition, most hits filed as inhibitors. 5.9% of 310,000 active; note: potency is the fitted concentration of half-maximal effect; % is set by controls: 0 for no effect and ±100 for the full control effect
#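 Growth was read as firefly luciferase luminescence after a 48 h, 37 C, 5% CO2 exposure of compounds to reporter-bearing P. falciparum cultures (0.1% parasitemia, 2% hematocrit final) in Albumax-supplemented RPMI 1640.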
# NS1 function inh = influenza NS1 inhibition. Potency, µM (highest dose often 46.1 µM), for inactives: at the highest dose activity, positive = more growth. 0.4% of 270,000 active. AID 2326; calls by dose curve; note: potency is the fitted concentration of half-maximal effect; actives are rising curves; nearly all actives have a fitted effect of over 50% in size
#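 Recovery from NS1-induced slow growth read by OD600 in budding yeast switched to galactose assay medium (pH 6.0, -URA) at 1:100 dilution. Compound 23 nl per well; the matching strain lacking NS1 serves as control.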
# Cycloheximide cs = counter-screen hit for Shiga toxin inhibitors, cycloheximide; max response, %; cell reporter, cycloheximide protein synthesis inhibition counterscreen; 12% of 300,000 active; in the data active = max response mostly above about 13%, no sharp cut-off; inactive = mostly below about 14%; note: read at 38.3 µM for the half of the compounds with a filed dose; 0% is about no effect
# Sm TGR block = inhibitors of Schistosoma mansoni thioredoxin glutathione reductase; AID 485364; Q962Y6; 3% of 360,000 active; purified TGR, DTNB reduction, TNB absorbance 405 nm; Potency, µM (titrated, usually from 114 µM), for the others: top-dose activity change, negative = inhibition, usual class: inhibitors; note: potency is the fitted concentration of half-maximal effect; % is set by controls: 0 for no effect and ±100 for the full control effect; nearly all actives have a fitted effect of over 60% in size
#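 TGR 20 nM + NADPH 100 uM (dispensed conc.), cpd preinc 15 min RT; start with NADPH (500 uM addition) then DTNB (15 mM addition). Kinetic TNB absorbance, 405 nm filter. Four-parameter Hill fit across titration.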
# Pf growth 96h = inhibits malaria parasite growth, 96 h; P. falciparum luciferase reporter growth, 96 h; Potency, µM (highest dose often 28.7 µM), for the others: top-dose activity change, negative = inhibition, most hits filed as inhibitors; 6.9% of 320,000 active; AID 504834; note: potency is the fitted concentration of half-maximal effect; % is set by controls: 0 for no effect and ±100 for the full control effect
#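 Cell-based qHTS: luciferase-tagged P. falciparum in erythrocytes (2% hematocrit, 0.05% parasitemia final) incubated with compounds for 96 hours, 37 C, 5% CO2; luciferase detection reagent then added and luminescence measured.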
# The depositor's hits bear a star; i = inactive; ? = inconclusive; . = no result given. Unless noted, calls come from the whole dose curve; as a rule, active = well fitted curve in the direction sought with a large enough effect; inconclusive = small, poorly fitted or top-dose-only effect, or another doubt; inactive = no such curve, though single readings can be large; an effect the other way counts as inactive or inconclusive.
SMILES,Shiga toxin inh,Pf growth 48h,NS1 function inh,Cycloheximide cs,Sm TGR block,Pf growth 96h
CCCNC(=O)C(=O)N/N=C/c1cccs1,14.6,31.0%,0.0%,21.3*,-3.7%,24.6%
[O-][N+](=Nc1ccccc1)c1ccccc1,.,26.4%,.,.,.,31.1%
COc1ccc(CNC(=O)C(c2cccs2)N(Cc2ccco2)C(=O)Cc2cccs2)cc1 (stereo not drawn),9.6,13.1µM*,-6.9%,-0.9,28.2µM*,12.6%
CC1(C)Cc2c(C#N)c(N3CCOCC3)nc(-c3ccccc3)c2CO1,-2.6,10.4µM*,-9.1%,-2.8,-13.3%,?
O=C(NCC(c1cccs1)N1CCOCC1)c1cc([N+](=O)[O-])cc([N+](=O)[O-])c1 (stereo not drawn),2.1,0.3%,-1.2%,17.9*,-3.2%,16.9%
COc1cccc(/C=C/C(=O)N(C)CC(=O)Nc2ccc(Cl)c(C(F)(F)F)c2)c1,.,5.9%,.,.,-3.3%,8.4%
O=C(NC1CCN(Cc2ccccc2Cl)CC1)c1ccccc1,-1.5,?,3.8%,-2.0,1.0%,?
Cn1cc(S(=O)(=O)N2CCCCCC2)cc1C(=O)Nc1ccc(Cl)c(C(F)(F)F)c1,.,.,.,.,0.8%,.
Clc1ccc(C2=NNC(=NCc3ccc4c(c3)OCO4)SC2)cc1,26.6,?,?,1.4,-16.3%,?
COc1cccc(C2=CC(c3ccc(N(C)C)cc3)n3ncnc3N2)c1 (stereo not drawn),30.8,10.4µM*,-19.7%,-3.6,?,9.6%
O=C(c1ccc(N2CCN(C(=O)c3ccc(F)cc3F)CC2)cc1)c1cccc(F)c1,7.0,?,-23.0%,7.8,0.0%,10.4µM*
COc1ccc(N(CC(=O)NC2CCS(=O)(=O)C2)S(=O)(=O)c2ccc(Cl)c(Cl)c2)cc1 (stereo not drawn),.,27.0%,.,.,-6.9%,0.4%
CCOC(=O)C1=C(COC(=O)CCc2ccccc2)NC(=O)NC1C (stereo not drawn),.,-24.2%,.,.,-12.6%,-14.7%
Cc1nn(-c2ccc(Cl)cc2)c2sc(C(=O)N3CCN(C(=O)c4ccco4)CC3)cc12,-8.5,7.4%,-5.5%,-3.1,1.6%,10.4µM*
O=C(NCC(c1cccnc1)N1CCc2ccccc21)C(=O)Nc1ccccc1F (stereo not drawn),.,.,.,.,-0.4%,.
Cc1nsc(Nc2ccccc2)c1C#N,-24.1,8.9%,.,1.6,-5.2%,?
C=C[C@@H]1[C@@H](C)[C@H](C)C(=O)C([C@H](O)C(C)C)[C@@H]1C (stereo partly drawn),-8.0,.,.,-3.7,.,.
O=C1C(=O)c2ncccc2-c2cccnc21,.,0.675µM*,.,.,.,-23.4%
Cc1cc(=O)[nH]c(SCc2cn3ccccc3n2)n1,9.7,41.5%,.,5.8,-5.3%,68.5%
O=C(Nc1ccc(N2CCN(C(=O)c3ccco3)CC2)cc1)c1ccc2c(c1)OCO2,-4.4,13.1µM*,9.9%,-1.0,0.6%,?
CCCCOC(=O)Cn1nnc2sc(-c3ccccc3)cc2c1=O,.,.,.,.,-3.8%,.
Cc1c(Br)c([N+](=O)[O-])nn1CC(=O)NC1CCCCCC1,-3.7,-12.2%,11.8%,8.0,-2.7%,1.47µM*
Cc1nc2nc(N)nn2c(C)c1C/C=C/c1ccccc1,-7.3,i,.,-0.1,15.8µM*,-9.8%
COC(=O)Nc1ccc(OCC(=O)N2CCOCC2)cc1,8.9,-11.5%,-0.3%,-1.5,-3.6%,-11.2%
Cc1cccc(-n2ncc3c(NC4CCCCC4)ncnc32)c1,75.5*,102.7%,-13.3%,45.8*,4.0%,-10.7%
CCN1C(=O)[C@H]2[C@@H](c3ccc(-c4ccc(Cl)c(Cl)c4)c(OC)c3)N[C@@](Cc3ccccc3)(C(=O)OC)[C@H]2C1=O,.,2.94µM*,.,.,?,3.7µM*
COc1cccc(NC(=O)CSc2nccn2Cc2ccc3c(c2)OCO3)c1,.,.,.,.,-0.9%,.
Cc1occc1C(=O)N/N=C/C=C/c1ccccc1,84.7,112.6%,.,41.1*,-20.1%,7.7%
Cn1cc([N+](=O)[O-])c(C(=O)NCc2cc3cc(Cl)ccc3[nH]2)n1,-2.2,-10.6%,14.0%,-1.5,6.3%,4.0%
